# Compounds with a hit are over-represented: about 4.6% of the library has one in this group of screens.
# D1 PAM – Potentiators of Human D1 Dopamine Receptor: qHTS. D(1A) dopamine receptor (Homo sapiens), P21728. HEK293 TREx D1 cells, calcium flux, dopamine EC20 potentiation. potentiation, % at 10 µM. 360,000 compounds, 0.036% hits. AID 504651, 2011; in the data active means potentiation above about 30%; further: 0% is about no effect
# TRHR PAM – qHTS for Small Molecule Agonists and Allosteric Enhancers of Human TRH Receptor: Primary Screen for Enhancers. Thyrotropin-releasing hormone receptor (Homo sapiens), P34981. TRHR cells, fluo-8 calcium fluorescence, EC20 TRH enhancement. enhancement, % at 2 µM. 360,000 compounds, 0.66% hits. AID 493056, 2011; in the data active means enhancement above about 30%; further: 0% is about no effect
# Target sequence (P34981 whole entry, looked up): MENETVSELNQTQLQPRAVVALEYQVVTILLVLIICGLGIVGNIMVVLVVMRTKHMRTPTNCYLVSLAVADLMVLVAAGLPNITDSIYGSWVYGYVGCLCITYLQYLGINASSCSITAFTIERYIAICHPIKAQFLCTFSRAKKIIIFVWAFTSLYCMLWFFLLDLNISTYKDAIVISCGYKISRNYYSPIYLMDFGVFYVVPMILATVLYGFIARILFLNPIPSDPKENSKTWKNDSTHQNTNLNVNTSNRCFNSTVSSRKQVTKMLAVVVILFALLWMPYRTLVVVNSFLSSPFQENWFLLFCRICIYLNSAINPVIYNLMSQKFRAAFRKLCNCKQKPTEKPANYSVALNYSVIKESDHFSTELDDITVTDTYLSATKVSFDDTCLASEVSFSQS
#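 TRHR-expressing cells loaded with fluo-8 calcium dye were read kinetically (ex 480/em 530) during compound addition, then stimulated with an EC20 of TRH (10 nM final). Enhancement of the Gq-mediated intracellular calcium response was scored.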
# TRHR ag – qHTS for Small Molecule Agonists and Allosteric Enhancers of Human TRH Receptor: Primary Screen for Agonists; activation, % at 2 µM; TRHR cells, calcium flux fluo-8, FDSS agonist mode; 360,000 compounds, 0.18% hits; further: 0% is about no effect
#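 Read-out: compound-evoked intracellular calcium rise in TRHR cells, fluo-8 dye, kinetic FDSS fluorescence at 1 s/cycle following a 10-cycle baseline. Cells cultured overnight before dye loading (30 min–1.5 h, RT).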
# D1 ag – Allosteric Agonists of the Human D1 Dopamine Receptor: qHTS. 360,000 compounds, 1% hits. HEK293 T-REx D1 cells, calcium flux, agonist mode. activation, % at 2 µM; further: 0% is about no effect
#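 Agonism was scored from calcium flux recorded over 180 s (1 read/s) after pintool compound addition, following a 10-cycle baseline. Cells were inducible force-coupled HEK293 TREx D1, plated overnight at 30 C and loaded with no-wash calcium dye.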
# D1 antag – Antagonist of Human D 1 Dopamine Receptor: qHTS; D(1A) dopamine receptor (Homo sapiens), P21728; HEK293 TREx D1 cells, calcium flux, dopamine EC80; hits give low values; activity change, negative = inhibition, % at 10 µM; 360,000 compounds, 3.2% hits; in the data active means activity change below about -30%; further: on the % scale 0 is the no-effect control and ±100 the full control effect
#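 After overnight tetracycline induction at 30 C, force-coupled D1 HEK293 cells took up a no-wash calcium dye at room temperature. Compounds were added and monitored 180 s, and the response to EC80 dopamine was then recorded.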
# * = called active by the depositor; nt = no result shown. Unless noted, no stated cut-off is given here; in the data, active means activation above about 30%; inactive means the rest.
SMILES,D1 PAM,TRHR PAM,TRHR ag,D1 ag,D1 antag
CC(C)(C)c1ccc(C(=O)N2CCC(c3nc4ccccc4o3)CC2)cc1,-1,-6,0,-1,-8
Cc1ccc(NC(=O)c2c(Nc3ccccc3C)sc(C(=O)c3ccccc3)c2N)cc1,-4,12,1,6,1
O=S(=O)(NCCc1csc2nc(-c3ccc(Cl)cc3)nn12)c1ccc(Oc2ccccc2)cc1,-4,1,1,12,nt
COc1ccc(-c2ccc(C3C(C#N)=C(N)Oc4n[nH]c(C)c43)o2)cc1 (stereo unspecified),-7,-4,9,32*,-33*
CN(CC(=O)Nc1ccc(Cl)cc1)C(=O)CCc1nc2sc3c(c2c(=O)[nH]1)CCCC3,0,-16,1,3,21
CCC(=O)N1CCc2cc(S(=O)(=O)NCCC(=O)NCc3ccc(OC)cc3)ccc21,-1,6,0,1,-44*
O=C(NCC(c1ccc(F)cc1)N1CCOCC1)c1ccccc1F (stereo unspecified),-9,-3,0,1,-39*
Cc1cc(NS(=O)(=O)c2cccs2)no1,-15,-1,0,1,-83*
Cc1ccc(C)c(Cn2c(=O)n(CCCC(=O)NCc3ccc4c(c3)OCO4)c(=O)c3sccc32)c1,-1,3,-1,2,-2
Cc1c(C(=O)NCC2CCCO2)oc2ccccc12 (stereo unspecified),nt,2,0,0,-31*
Cc1ccccc1OC(=O)c1cc(-c2ccc3c(c2)OCCO3)on1,-2,-3,0,8,-46*
Fc1ccc(-n2cc(CNCCc3cccnc3)c(-c3ccccc3Cl)n2)cc1,12,9,1,61*,-4
O=C(C1CCN(S(=O)(=O)c2cccc3cccnc23)CC1)N1CCCC1,-6,-6,0,1,-2
CCn1c(SCC(=O)N/N=C/C=C\c2ccccc2[N+](=O)[O-])nnc1-c1ccccc1,-1,-6,-1,-1,-57*
C=CCSc1ncc(-c2ccccc2)cn1,-4,9,0,3,-31*
Cc1cc(C)cc(-n2cnc3cc(C(=O)NC4CCCCCC4)ccc32)c1,5,-3,0,-1,-5
Cc1cc(-c2csc3nc[nH]c(=S)c23)cc(C)c1C,-5,-7,-2,17,-49*
Cc1[nH]c2ccccc2c1C(=O)CN1C(=O)NC(C)(c2ccc(Cl)cc2Cl)C1=O (stereo unspecified),2,4,5,37*,4
Cc1ccccc1C(=O)NC1CCN(Cc2nnnn2CCc2ccccc2)CC1,-1,-2,1,0,-7
CCc1ccc(Nc2ccc(C(=O)O)cc2[N+](=O)[O-])cc1,0,-2,1,1,-3
NC(=O)c1ccc(NC(=O)C2CCN(S(=O)(=O)Cc3ccccc3)CC2)cc1,0,1,0,1,1
O=C(c1cccn1-c1nnc(N2CCCC2)s1)N1CCN(c2ccc(Cl)cc2)CC1,-4,-3,-1,1,2
Cc1cc(OCCSc2nnc(-c3cccs3)n2C)ccc1Cl,-13,6,0,35*,-20
O=C(Cn1nc(Cc2cccnc2)c2ccccc2c1=O)Nc1ccc(F)c(Cl)c1,3,7,-1,2,15
O=C(Nc1ccc(C(F)(F)F)cc1)c1ccccc1,-12,-4,0,1,-49*
Cc1cc(OCc2cc(C(=O)NCC3(C)COC3)no2)cc(C)c1Cl,-2,3,0,22,-41*
O=C(Nc1ccc2c(c1)OCO2)C1CC(c2cccc(Br)c2)=NO1 (stereo unspecified),-11,-1,1,2,-38*
O=C(COc1ccccc1[N+](=O)[O-])N1CCC(c2nc3ccccc3o2)CC1,0,4,0,-2,-4
COCCCNCCCCOc1ccccc1-c1ccccc1,-8,4,0,15,-37*
CCC1CCCCN1C(=O)COC(=O)c1cc2ccccc2cc1O (stereo unspecified),-9,-1,0,15,-32*

# High-throughput results as filed in PubChem BioAssay.
